Sampled rows, rich in hits. Any-hit rate of the full collection: about 9.8%.
HPGD block – HPGD (human) dehydrogenase inhibition. P15428. purified HPGD, NADH fluorescence kinetic, PGE2 substrate. Potency, µM, without a hit: at the top dose activity change, negative = inhibition, actives largely listed as inhibitors. 4.3% of 150,000 active. AID 894; also: potency is read from the fitted curve at half-maximal effect; % is scaled to controls: 0 for no effect and ±100 for the full control effect
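NADH formation kinetics: reaction with 30 uM PGE2 and 1 mM NAD+ (final), 20 nM enzyme, Tris-HCl pH 8 with Tween 20, after 15 min compound preincubation at room temperature. Fluorescence change, last versus first of five reads.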
ALDH1A1 inh – inhibitors of human aldehyde dehydrogenase 1A1. P00352. Purified ALDH1A1, NADH fluorescence, propionaldehyde substrate. Potency, µM (highest dose often 75.3 µM), for the others: at the top dose activity, negative = inhibition, actives largely listed as inhibitors. 7.3% of 220,000 active;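 also: potency is read from the fitted curve at half-maximal effect; plate controls were no enzyme wells and a reference inhibitor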
HttQ103 aggreg – reduces HttQ103-GFP aggregates in PC12 cells; PC12 HttQ103-GFP aggregates, Acumen cytometry, 40 h; Potency, µM (titrated, usually from 46.1 µM), for inactives: at the top dose activity change, negative = inhibition, hits mostly inhibitors; 1.1% of 220,000 active; AID 1688; active = well fitted curve in the direction sought with a large enough effect; inconclusive = small, poorly fitted or top-dose-only effect, or another doubt; inactive = no such curve, though single readings can be large; an effect the other way counts as inactive or inconclusive; also: potency is read from the fitted curve at half-maximal effect; % is scaled to controls: 0 for no effect and ±100 for the full control effect; nearly all actives have a fitted effect of over 60% in size
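Aggregate formation scored by laser-scanning cytometer (488 excitation, 500–530 emission) in lysed PC12 cells expressing Q103-GFP after 100 nM tebufenozide induction; library tested in dose series, with ATPLite reagent added in the multiplex.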
HTT ATP protect – protects HTT-Q103 PC12 cells, measured by ATP | PC12 HTT-Q103 induced, cytoprotection, ATP luminescence, 40 h | Potency, µM (top dose mostly 56.4 µM), for the others: cytoprotection (ATP increase), usual class: activators | 0.14% of 230,000 active; active = well fitted curve in the direction sought with a large enough effect; inconclusive = small, poorly fitted or top-dose-only effect, or another doubt; inactive = no such curve, though single readings can be large; an effect the other way counts as inactive or inconclusive; also: potency is read from the fitted curve at half-maximal effect; % of control where 0% means no effect; nearly all actives have a fitted effect of over 45% in size
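Stable PC12 Q103-GFP cells in serum-supplemented, phenol red-free DMEM; induction by tebufenozide at 100 nM final; compound dose series; cell viability quantified luminescently from ATP.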
JMJD2E inh – inhibitors of human JMJD2E histone demethylase. B2RXH2. JMJD2E catalytic domain, FDH-coupled NADH fluorescence (FDH is formaldehyde dehydrogenase). Potency, µM (highest dose often 57.1 µM), for inactives: at the highest dose activity change, negative = inhibition, hits mostly inhibitors. 1.6% of 230,000 active. AID 2147;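 also: potency is read from the fitted curve at half-maximal effect; 0% = wells with enzyme and -100% = buffer wells without enzyme; nearly all actives have a fitted effect of over 50% in size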
CBFb-RUNX1 inh – inhibitors of human CBF-beta and RUNX1 interaction; Potency, µM (titrated, usually from 59.8 µM), inactives show at the highest dose activity, negative = inhibition, actives largely listed as inhibitors; AlphaScreen CBFb-His/RUNX1-biotin binding, biochemical; Q01196+Q13951; 230,000 tested, under 10 active; AID 1477; active = well fitted curve in the direction sought with a large enough effect; inconclusive = small, poorly fitted or top-dose-only effect, or another doubt; inactive = no such curve, though single readings can be large; an effect the other way counts as inactive or inconclusive; also: % of control where 0% means no effect
Target sequence (Q01196 whole entry, looked up): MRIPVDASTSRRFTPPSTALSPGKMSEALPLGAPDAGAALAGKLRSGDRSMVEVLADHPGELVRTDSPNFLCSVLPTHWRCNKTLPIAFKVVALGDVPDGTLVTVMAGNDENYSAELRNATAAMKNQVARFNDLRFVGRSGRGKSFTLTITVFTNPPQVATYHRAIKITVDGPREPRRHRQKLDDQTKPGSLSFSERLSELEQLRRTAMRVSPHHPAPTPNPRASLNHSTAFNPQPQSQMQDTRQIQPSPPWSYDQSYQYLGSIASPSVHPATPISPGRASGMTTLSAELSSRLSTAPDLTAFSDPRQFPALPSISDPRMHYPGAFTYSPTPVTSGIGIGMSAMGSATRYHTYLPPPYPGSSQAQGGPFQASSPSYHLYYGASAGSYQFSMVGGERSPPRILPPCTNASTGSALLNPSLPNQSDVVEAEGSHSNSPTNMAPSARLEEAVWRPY
Target sequence (Q13951 whole entry, looked up): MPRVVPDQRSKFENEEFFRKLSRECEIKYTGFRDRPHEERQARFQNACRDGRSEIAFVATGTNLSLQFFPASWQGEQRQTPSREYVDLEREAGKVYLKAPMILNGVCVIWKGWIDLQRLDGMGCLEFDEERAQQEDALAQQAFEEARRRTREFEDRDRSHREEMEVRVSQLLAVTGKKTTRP
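CBFb-His/RUNX1-biotin, 30 nM each, preincubated 20 min RT; compound 15 min RT; Ni + streptavidin beads 50 ng each, 90 min RT; AlphaScreen read.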
The depositor's hits bear a star; ? = inconclusive; . = not tested or not shown; [ ] = dose if it differs, or a comment. Unless noted, calls follow the shape of the dose curve; as a rule, active = well fitted inhibition curve with a large enough effect (not every such curve was filed as active); inconclusive = small, poorly fitted or top-dose-only effect, or another doubt; inactive = no such curve, though single readings can be large or run the other way.

SMILES	HPGD block	ALDH1A1 inh	HttQ103 aggreg	HTT ATP protect	JMJD2E inh	CBFb-RUNX1 inh
O=C1c2cccc(Sc3ccccc3)c2C(=O)c2c(Sc3ccccc3)cccc21	.	.	-2%[9.22 µM]	21%[10 µM]	?	-24%
CCOc1cc(/C=C2\CCCC(C(=O)C(F)(F)F)=C2O)ccc1O	-13%	0.16µM*	?	-11%[10 µM]	?	9%
Cc1ccc(-n2ncc3c(NCc4cccnc4)ncnc32)c(C)c1	?	?	-8%	.	5%	6%
O=C(O)C1C2C=CC(O2)C1C(=O)Nc1ccccc1C(F)(F)F (stereo not drawn)	-1%	14µM*	6%	1%	1%	2%
CN(C)C(=O)c1ccc2c(c1)n(C)c(=O)n2C	-12%	-2%	-6%	24%[10 µM]	10%	-1%
Cc1c(-c2nc(N)nc(C3CC3)c2C)nc(N)nc1C1CC1	-5%	-2%[13.5 µM]	.	6%[10 µM]	.	.
O=C(CN1C(=O)/C(=C/c2c(F)cccc2Cl)Oc2ccccc21)NCc1ccco1	.	?	-2%	-1%	.	-12%
O=C(Nc1nc(-c2ccccn2)cs1)C1COc2ccccc2O1 (stereo not drawn)	-10%	6%	1%	-5%	7%	2%
CCOc1ccc2c(c1)c1nnc(SCC(=O)N3CCCCC3C)nc1n2C (stereo not drawn)	16µM*	13µM*	-7%	-21%	-8%	6%
CCC(=O)N(CC(=O)Nc1sc(C)c(C)c1C(N)=O)C1CCCC1	.	8.9µM*	-3%	-9%	-13%	15%
CCOC(=O)CSc1nnc(CNC(=O)c2cccs2)n1CCc1ccccc1	-5%	?	20%	6%	6%	-2%
COc1cc(OC)nc(/N=C/N(C)C)n1	.	5%	5%	-1%[10 µM]	7%	1%
CCOC(=O)[C@]1(C(NC(=O)OC)c2ccco2)CCCC1=O (stereo partly drawn)	.	-3%[13.5 µM]	.	?	.	5%[13.1 µM]
CC1CN(C)C(c2ccccc2)C(C)C12NC(=O)NC2=O (stereo not drawn)	-13%	7.1µM*	4%	13%	-1%	8%
CN1CCN(Cc2cc(COCc3ccccc3)c3cccnc3c2O)CC1	-16%	?	-22%	-40%	8.9µM*	?
S=c1[nH]nc(Cc2cccc3ccccc23)n1-c1ccccc1	14µM*	?	-14%	9%	-2%	1%
CCOC(=O)N1CCN(C(=O)c2ccc3c(=O)n(-c4ccc(OC)cc4)c(=S)[nH]c3c2)CC1	-4%	3%	13%	-3%	5%	-2%
Cc1ccc(C2C(C#N)=C(N)SC(N)=C2C#N)cc1	-16%	22µM*	10%	-19%[10 µM]	?	8%
COCCNc1nc(-c2ccc(OC)cc2)c(-c2ccc(OC)cc2)s1	.	28µM*	?	-11%[10 µM]	?	?
COc1cccc(/C=N/NC(=S)Nc2cccc(C(=O)O)c2)c1O	.	-3%	-16%	-161%	28µM*	.
C=CCn1c(SC(C)C(N)=O)nc2sc(CC)cc2c1=O (stereo not drawn)	.	8.9µM*	0%	.	-6%	3%
C[C@H](CN1c2ccccc2Sc2cccnc21)N(C)C	.	.	-16%	-11%	.	.
CC(C)C(C(=O)O)N1C(=O)/C(=C/c2cccn2C)SC1=S (stereo not drawn)	-16%	-7%	11%	9%[10 µM]	-7%	2%
FC(F)(F)c1cccc(NC(=S)NNC(=S)NCc2ccccc2)c1	?	0.56µM*	?	-16%	4%	3%
CCN(CC)S(=O)(=O)c1ccc(S(=O)(=O)Nc2cc3c(cc2C(C)=O)OCO3)cc1	.	3.2µM*	2%	13%[10 µM]	1%	-19%
SMILES	HPGD block	ALDH1A1 inh	HttQ103 aggreg	HTT ATP protect	JMJD2E inh	CBFb-RUNX1 inh
N#Cc1ccccc1Sc1ccccc1C(=O)OCC(=O)N1CCN(C(=O)c2ccco2)CC1	?	14µM*	18%	1%[10 µM]	1%	-9%
Cc1cccc(-n2nnnc2SCC(=O)NCC2CCCO2)c1 (stereo not drawn)	.	.	-19%[9.22 µM]	-3%[10 µM]	-9%	16%
Cc1cc2ccccc2c(=O)n1CC(=O)N1CCN(c2cccc(Cl)c2)CC1	-16%	-1%	-1%	-7%	?	-2%
CC(=O)Nc1ccc(S(=O)(=O)N2C(=O)c3cccc4cccc2c34)cc1	.	.	-18%[9.22 µM]	15%[10 µM]	?	25%
COc1ccc(OC)c(N/C=C2/CCCCC2=O)c1	18µM*	?	18%	-4%	0%	-4%
Nc1nnc(-c2ccc(Cl)c([N+](=O)[O-])c2)s1	.	28µM*	-5%	.	13%	-2%
COc1ccc(-n2nnnc2SCC(=O)N2CCCc3ccccc32)cc1OC	-15%	25µM*	-4%	4%[1.9 µM]	0%	12%
COc1ccc2c(c1)S/C(=C\C(=O)c1ccncc1)N2C	28µM*	14µM*	20%	7%	-16%	-1%
COc1ccc(-c2nc3cnc(N4CCNCC4)nc3n(C)c2=O)cc1	?	?	.	-30%	.	.
CC(C)c1ccc(N2C(=O)CC(Sc3nc4ccccc4o3)C2=O)cc1 (stereo not drawn)	?	0.71µM*	3.5µM*	-148%	-1%	3%
COC(=O)CSc1c(-c2ccccc2)c2cc(Cl)ccc2[nH]c1=O	-10%	?	-7%	-4%	1%	-2%
N#C/C(=C\c1ccc(N2CCOCC2)cc1)c1ccccc1	-15%	?	0%	.	7%	-14%
COc1cc(NC(=O)c2cccs2)c(OC)cc1NC(=O)CCn1nnc2ccccc21	.	-14%	3%	-25%[10 µM]	-7%	1%
CN(C)c1ncc([N+](=O)[O-])cc1C(F)(F)F	.	14µM*	-1%[9.22 µM]	-11%[10 µM]	1%	6%
CCN(CC(=O)NC(C)C)Cc1nc2c(Br)cc(Br)cc2c(=O)[nH]1	.	3%	4%[9.22 µM]	8%[10 µM]	1%	1%
CCOc1cccc(C=Nc2cc(C)cc(C)c2O)c1O	11µM*	22µM*	25%	-12%	?	?
N/C(=N\OC(=O)COc1ccc(Cl)cc1Cl)c1ccncc1	.	0%	-5%[9.22 µM]	-1%[10 µM]	4%	22%
O=C(O)c1ccccc1C(=O)NNc1ccc(Cl)cc1Cl	.	25µM*	13%[9.22 µM]	-21%	2%	4%
CC(C)S(=O)(=O)N1CCN(c2ccnc3cc(Cl)ccc23)CC1	.	14µM*	-5%[9.22 µM]	9%[10 µM]	0%	9%
O=C(Cc1ccccc1)NNC(=S)Nc1ccc(Cl)cc1	-7%	25µM*	11%	.	1%	-6%
